The text below walks through data of PubChem BioAssay (NCI).

Some test systems named below: NCI-H23 lung; NCI-H226 lung; NCI-H322M lung; HOP-62 NSCLC; NCI-H460 lung; HOP-92 NSCLC; NCI-H522 lung; A549/ATCC NSCLC; 786-0 renal; COLO 205 colon; DU-145 prostate; K-562 leukemia; MALME-3M melanoma; MDA-MB-231 breast; RXF 393 renal; SF-268 CNS; SF-295 CNS; SF-539 CNS; UACC-257 melanoma; M14 melanoma.
Experiment in all cases: NCI-60 one-dose screen, 48 h (100 = growth as untreated, 0 = no growth, -100 = all killed)
Holding throughout (settings): 10 µM unless noted

Compounds without any hit were thinned out: in the full panel of roughly 83,000, 20% have a hit.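 96-well plates, one dose, 48 hours. Percent growth reported; active if below 10.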 Unmarked numbers belong to inactive results. Activity calls are given as the source filed them.

In the case of `CN1CC(c2ccccc2)C(C(=O)c2ccc(Br)cc2)C12C(=O)Nc1ccccc12` (stereo not given), the growth is 96.2% in the assay with NCI-H23 lung; 90.5% in the assay on NCI-H226 lung; 103% in the assay on NCI-H322M lung; 94.8% in the assay on HOP-62 NSCLC; 99.4% in the assay on NCI-H460 lung; 86.3% in the assay on HOP-92 NSCLC. The growth with NCI-H522 lung was 83%; in the assay on A549/ATCC NSCLC, 92.2%; in the assay on 786-0 renal, 97.8%; with COLO 205 colon, 112%; with DU-145 prostate, 104%; in the assay with K-562 leukemia it was 75.3%. Moreover, the growth in the assay on MALME-3M melanoma is 99.4%; with MDA-MB-231 breast, 94.7%; in the assay on RXF 393 renal, 92.6%; in the assay with SF-268 CNS, 91.2%; in the assay with SF-295 CNS, 93.9%; in the assay on SF-539 CNS, 102%. Further, the growth in the assay on UACC-257 melanoma is 103%; with M14 melanoma, 102%.

Turning to `CCN1C(=O)N(CC)C2C1NN=c1s/c(=C\c3ccc(F)cc3)c(=O)n12` (stereo not given), the growth in the assay with NCI-H23 lung was 39.3%; in the assay with NCI-H226 lung, 63.4%; with NCI-H322M lung it was 44.2%; in the assay on HOP-62 NSCLC it was 39.3%; in the assay on NCI-H460 lung, 5.08% (active); with HOP-92 NSCLC, 43.6%. Besides, the growth in the assay on NCI-H522 lung was -5.22% (active); in the assay on A549/ATCC NSCLC it was 15.5%; with 786-0 renal it was 35%; with COLO 205 colon, 5.08% (active); in the assay with DU-145 prostate it was -11.2% (active); in the assay on K-562 leukemia it was 8.05% (active). In addition, the growth in the assay on MALME-3M melanoma was 49.9%; in the assay with MDA-MB-231 breast, 24.1%; with RXF 393 renal, 5.29% (active); with SF-268 CNS it was 53.3%; with SF-295 CNS, 13.6%; in the assay with SF-539 CNS it was -14.9% (active). Further, the growth with UACC-257 melanoma is 56%; in the assay with M14 melanoma it was 12.6%.

For `COC(=O)c1sc(-c2ccc(C)cc2)cc1O`, the growth in the assay with NCI-H23 lung is 99.1%; in the assay on NCI-H226 lung, 109%; in the assay on NCI-H322M lung, 94.2%; with HOP-62 NSCLC, 109%; in the assay with NCI-H460 lung, 101%; with HOP-92 NSCLC, 105%. Moreover, the growth in the assay with NCI-H522 lung was 105%; in the assay with A549/ATCC NSCLC it was 103%; in the assay with 786-0 renal, 96.7%; in the assay on COLO 205 colon it was 107%; with DU-145 prostate it was 101%; with K-562 leukemia, 84.3%. The growth in the assay on MALME-3M melanoma was 97.9%; in the assay with MDA-MB-231 breast it was 99.6%; in the assay with RXF 393 renal it was 109%; with SF-268 CNS, 96.2%; in the assay on SF-295 CNS it was 112%; in the assay with SF-539 CNS, 114%. Moreover, the growth is 115% in the assay on UACC-257 melanoma and 101% in the assay with M14 melanoma.

Take `NC(=O)[C@@H]1Cc2ccccc2CN1C(=O)c1ccc2c(c1)Cc1ccccc1-2`: the growth with NCI-H23 lung was 89.4%; in the assay on NCI-H226 lung, 83.2%; in the assay with NCI-H322M lung it was 103%; with HOP-62 NSCLC it was 108%; with NCI-H460 lung it was 91.5%; in the assay with HOP-92 NSCLC, 92.9%. For the same compound, the growth in the assay on NCI-H522 lung is 66.9%; in the assay on A549/ATCC NSCLC, 64.9%; in the assay on 786-0 renal, 97.8%; with COLO 205 colon, 105%; in the assay on DU-145 prostate, 86%; in the assay on K-562 leukemia, 58.9%. The growth is 87.3% in the assay on MALME-3M melanoma; 98.4% in the assay on MDA-MB-231 breast; 91.9% in the assay on RXF 393 renal; 87.3% in the assay with SF-268 CNS; 79.8% in the assay with SF-295 CNS; 97.6% with SF-539 CNS. Also, the growth was 94.9% in the assay on UACC-257 melanoma and 87.4% with M14 melanoma.

Consider `COCCNC(=O)Cc1cc(-c2ccc(Cl)cc2)n(-c2ccccc2)c1C`, for which the growth in the assay with NCI-H23 lung is 73.6%; with NCI-H226 lung, 89.8%; in the assay on NCI-H322M lung, 95.4%; in the assay with HOP-62 NSCLC it was 2.89% (active); in the assay on NCI-H460 lung, 94%; in the assay with HOP-92 NSCLC it was 78.8%. In addition, the growth with NCI-H522 lung was 58.8%; with A549/ATCC NSCLC it was 82.1%; in the assay with 786-0 renal, 88.7%; in the assay with COLO 205 colon it was 96.3%; with DU-145 prostate it was 101%; in the assay with K-562 leukemia, 64.7%. The growth was 93.7% with MALME-3M melanoma; 89.9% in the assay with MDA-MB-231 breast; 84.8% in the assay on RXF 393 renal; 88.5% in the assay on SF-268 CNS; 85.6% with SF-295 CNS; 92.8% in the assay with SF-539 CNS. Besides, the growth with UACC-257 melanoma is 95.6%; in the assay with M14 melanoma, 88.1%.

For the compound `COc1ccc(C(=O)C2OC3=C(C(=O)CC(C)(C)C3)C2c2cccc(Oc3ccccc3)c2)cc1` (stereo not given), the growth was 97% in the assay with NCI-H23 lung; 86.9% with NCI-H226 lung; 95.1% in the assay on NCI-H322M lung; 97% in the assay with HOP-62 NSCLC; 96.9% in the assay with NCI-H460 lung; 76.4% with HOP-92 NSCLC. Further, the growth in the assay with NCI-H522 lung was 76.3%; in the assay with A549/ATCC NSCLC, 85.7%; with 786-0 renal, 93%; in the assay on COLO 205 colon, 110%; with DU-145 prostate, 102%; in the assay with K-562 leukemia it was 87.2%. Besides, the growth is 112% with MALME-3M melanoma; 87.5% in the assay with MDA-MB-231 breast; 101% in the assay with RXF 393 renal; 92.5% in the assay on SF-268 CNS; 97.1% in the assay on SF-295 CNS; 94.5% in the assay with SF-539 CNS. Also, the growth was 91% with UACC-257 melanoma and 98.7% with M14 melanoma.

`COc1nc2ccccc2cc1/C=[N+](\[O-])c1ccccc1`: the growth in the assay with NCI-H23 lung is 75.4%; in the assay with NCI-H226 lung, 69.5%; in the assay with NCI-H322M lung, 86.5%; with HOP-62 NSCLC it was 80.4%; in the assay on NCI-H460 lung it was 99.6%; with HOP-92 NSCLC it was 64.4%. In addition, the growth in the assay with NCI-H522 lung is 82.7%; in the assay on A549/ATCC NSCLC, 94.8%; in the assay with 786-0 renal, 102%; in the assay with COLO 205 colon, 108%; in the assay with DU-145 prostate, 102%; with K-562 leukemia, 13.5%. The growth in the assay on MALME-3M melanoma is 60.9%; in the assay on MDA-MB-231 breast, 57.5%; in the assay on RXF 393 renal it was 85.5%; with SF-268 CNS, 65.5%; in the assay on SF-295 CNS it was 93.5%; in the assay with SF-539 CNS it was 34.2%. For the same compound, the growth in the assay with UACC-257 melanoma was 93%; with M14 melanoma, 39.6%.

Take `Cc1c2cnccc2c(C)c2c1c1cc(C(=O)O)ccc1n2C`: the growth is -32.4% (active) in the assay on NCI-H23 lung; -25.8% (active) in the assay on NCI-H226 lung; -1.54% (active) in the assay with NCI-H322M lung; -8.17% (active) in the assay with HOP-62 NSCLC; 1.58% (active) in the assay on NCI-H460 lung; -3.06% (active) with HOP-92 NSCLC. The growth is -47.8% (active) in the assay on NCI-H522 lung; 8.95% (active) in the assay on A549/ATCC NSCLC; 22.3% in the assay with 786-0 renal; -9.71% (active) in the assay on COLO 205 colon; 4.3% (active) with DU-145 prostate; 9.3% (active) with K-562 leukemia. Moreover, the growth is -31.8% (active) with MALME-3M melanoma; 3.08% (active) in the assay on MDA-MB-231 breast; -72.1% (active) in the assay on RXF 393 renal; 0.973% (active) in the assay with SF-268 CNS; -2.38% (active) with SF-295 CNS; -24.5% (active) in the assay on SF-539 CNS. Further, the growth is -31.4% (active) in the assay with UACC-257 melanoma and -0.906% (active) with M14 melanoma.
